In the library only some 4% were active in any assay of this set; here they are far more common.
TWEAK Fn14 block – TWEAK-Fn14 signaling inhibition; AID 1159606; TWEAK-stimulated Fn14 reporter cells, luciferase luminescence, 8 h; 360,000 compounds, 2% hits; inhibition, % at 10 µM; in the data active = inhibition above about 50%
HIF-2a block – blocks HIF-2a reporter activity; 360,000 compounds, 0.72% hits; AID 624352; 786-0 RCC cells HIF-2a reporter, luciferase luminescence, overnight; inhibition, % at 18.8 µM;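 active = inhibition of the luminescence signal of 40% or more relative to plate controls, in a single-dose primary screen at 18.75 µM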
TROY signal inh – inhibitors of TROY-dependent NF-kB signaling | inhibition, % at 10 µM | 360,000 compounds, 0.98% hits | AID 1347056 | Q293 LMP1-TROYcd NF-kB luciferase reporter, 4 h;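 active = compounds whose plate-normalised and pattern-corrected inhibition of the luciferase reporter signal at the single screening dose is 50% or more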
KKLEB cytotox – counter-screen for CF NF-kB inhibitors: cytotoxicity; 360,000 compounds, 0.36% hits; AID 602141; KKLEB CF airway cells viability, ATPlite luminescence, overnight; active compounds read low; cells stimulated with P. aeruginosa culture filtrate; activity change (cytotoxicity), % at 5 µM;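 active = corrected activity change at or below -50% at 5 µM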
Peg3 promoter – inhibitors of Peg3 promoter | HeLa PEG-Prom luciferase reporter, luminescence, overnight | inhibition, % at 20 µM | 360,000 compounds, 1.7% hits;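 active = inhibition of at least 50% at 20 µM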
CF NFkB inh – inhibitors of cystic fibrosis induced NF-kB | KKLEB NF-kB-GFP reporter, PAF-induced, GFP fluorescence overnight | inhibition, % at 5 µM | 360,000 compounds, 0.86% hits;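 active = at least 50% inhibition at 5 µM, scaled per plate between neutral and stimulator controls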;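 also: PAF is a Pseudomonas aeruginosa culture filtrate used as stimulus; plate controls were PAF-stimulated DMSO wells for no effect and unstimulated DMSO wells for full effect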
Active calls of the source: *; . = not tested or not shown; ! = a repeat was not active.

SMILES	TWEAK Fn14 block	HIF-2a block	TROY signal inh	KKLEB cytotox	Peg3 promoter	CF NFkB inh
CC(C)(C)c1ccc(OC(=O)Nc2ccc(O)c(C(=O)O)c2)cc1	73*	69*	13	10	5	-14
O=C(COC(=O)c1ccc(O)cc1O)NC(=O)Cc1ccccc1	9	4	9	-3	4	-2
N#CC(=C(O)CN1CCN(c2ccccc2F)CC1)c1nc(-c2ccc(Cl)cc2)cs1	-1	-9	43	1	40	26
CCOC(=O)N1CCN(S(=O)(=O)c2ccc(C)cc2)CC1	77*	19	18	12	16	-6
CN(C)c1ccc(CC(=O)N2CCCC(c3cc(C(=O)Nc4ccc5c(c4)OCO5)no3)C2)cc1 (centres undefined)	8	-23	-10	-6	-17	-20
O=C(Nc1nnc(COc2ccc(Cl)cc2)s1)c1ccc([N+](=O)[O-])cc1	-28	13	0	2	1	3
COC(=O)c1c(NC(=O)c2ccc(S(=O)(=O)N3CC(C)OC(C)C3)cc2)sc2c1CCN(C)C2 (centres undefined)	-19	2	-10	-33	17	-3
Cc1ccsc1/C=N/Nc1ccc(C(=O)O)cc1	99*	57*	49	12	37	-8
CCCCCCCCN1C(=O)[C@H](CC(=O)N2CCN(C(=O)c3ccco3)CC2)C[C@@]2(C(=O)OC)CC(C)(C)CC=C12	.	2	.	.	.	.
Nc1nsc2ccccc12	26	-8	12	-2	51*	-14
CC(NC(=O)c1cc(-c2ccncc2)nc2ccc(Br)cc12)C1CCCO1 (centres undefined)	-11	19	-7	3	24	-23
O=C(NCc1ccc(F)cc1)N1[C@H]2CC[C@@H]1C=C(c1ccc(F)cc1OCc1ccccc1)C2	19	-2	23	-2	12	-9
Cc1cc(C)cc(C(=O)OCC(=O)NC(=O)NC2CCCC2)c1	-15	-6	-17	-1	-9	12
COc1ccc2ccccc2c1/C=N/NC(=O)c1ccc(C)nc1	8	-11	8	-3	-3	-10
COc1cccc(NC(=O)Nc2nnc(-c3ccccc3SCc3ccccc3)s2)c1	-8	-4	-2	-15	4	6
CC(C)(C)NC(=O)C1C(c2ccccc2)=Nc2ccccc2N1C(=O)c1ccc(C(F)(F)F)cc1 (centres undefined)	.	-58	.	.	.	.
CCN=C1NN=C(c2cc(C)n(Cc3ccco3)c2C)CS1	48	67*	-1	4	39	-10
O=C(CNC(=O)c1ccc(Br)cc1)c1ccccc1	0	-195	-46	1	-253	-2
CCCCNC(=O)c1sc(=S)n2c1[nH]c(=O)c1ccccc12	-19	-9	56*	-37	21	41
CC(NCC(O)COc1ccc(S(=O)(=O)N2CCOCC2)cc1)c1ccccc1 (centres undefined)	8	16	20	1	19	-8
Cc1ccc2nc(CSc3nc(C)cc(C)c3C#N)[nH]c2c1	38	-223	59*	-14	-286	-22
CCc1nnc(NC(=O)c2ccc(OC)cc2OC)s1	74*	-38	22	-1	-99	0
CN(C(=O)C1CCN(S(=O)(=O)c2ccccc2)CC1)c1c(N)n(Cc2ccccc2)c(=O)[nH]c1=O	-5	-2	-3	5	-8	4
CCOC(=O)c1ccc(NC(=O)Cn2nc(C)c3ccccc3c2=O)cc1	-9	9	-4	19	-9	-4
COCCn1c(=N)c(S(=O)(=O)c2ccc(F)cc2)cc2c(=O)n3ccccc3nc21	-12	6	-11	-5	11	-5
SMILES	TWEAK Fn14 block	HIF-2a block	TROY signal inh	KKLEB cytotox	Peg3 promoter	CF NFkB inh
CCCCn1c(=O)[nH]c(=O)c2c1nc(-c1ccc(OC)c(Br)c1)n2CC(C)C	0	32	18	-18	55*	39
Cc1cc(C(=O)N/N=C/c2ccc(N(C)C)cc2)c2ccccc2n1	51*	-6	54*	-4	6	-10
COc1ccc(NC(=O)/C(C#N)=C\c2cc(C)n(-c3ccc4c(c3)OCO4)c2C)cc1	51*	-33	21	-32	9	35
CCN1C=C(C(=O)c2ccccc2)C(=O)CC1	9	8	-2	9	-10	-21
Cc1ccc(-n2nc3cc(C)c(NC(=S)NC(=O)/C=C/c4ccco4)cc3n2)cc1	39	-134	69*	-10	-257	8
Cc1cc(C)nc(NC(=NCCc2c[nH]c3ccccc23)NC(=O)Nc2ccccc2)n1	43	-4	27	-9	52*	42
CC1CN(S(=O)(=O)c2ccccc2)C(C)N1C(=O)N1CCOCC1 (centres undefined)	0	9	-2	-4	14	2
Cc1nn(-c2ccccc2)c(C)c1NC(=O)COC(=O)c1cccc(OC(F)F)c1	20	1	-4	11	-1	-19
NC(=O)C1=CC2C3C=CC2(O)C(=O)OC3O1 (centres undefined)	16	-33	6	-10	102*	16
Clc1ccc(CNc2ncccn2)cc1	72*	16	13	-18	-7	14
CC(C)OC(=O)C1=C(N)N2C(=O)CSC2=C(C(=O)OC(C)C)C1	1	12	-4	-5	52*	-2
O=C(Nc1nc(-c2cccs2)c(C(=O)C(F)(F)F)s1)c1ccccc1	56*	-118	60*	-2	-18	43
CCC(C(=O)Nc1c(C)cccc1C)n1c(-c2ccc(=O)[nH]c2)nc2ccccc21 (centres undefined)	.	-20	.	.	.	.
CCCCCCCCN1C(=O)[C@H](CC(=O)N2CCOCC2)C[C@@]2(C(=O)OCC)CCCC=C12	11	1	0	.	.	.
CCOc1cc(/C=C(\CC(=O)O)c2nc3ccccc3s2)ccc1OC	62*	8	37	-9	8	32
CC(C)C(NC(=O)C1CCCCC1)C(=O)Nc1ccc2c(c1)OCCO2 (centres undefined)	63*	-70	33	4	-251	0
COc1ccc(C(C)(C)C)cc1NC(=O)CCNC(=O)c1ccco1	91*	-1	4	8	5	-20
O=C(O)/C=C/c1cnn(-c2ccccc2)c1	67*	5	8	-2	-11	20
CC(C)=C[C@H]1C[C@H](C)[C@H]2CC[C@H](C)c3c(O[C@@H]4O[C@@H](C)[C@@H](O)[C@@H](O)[C@@H]4O)c(O)c(C)c1c32	6	-17	8	16	42	-11
COc1cc([C@@H]2[C@H]3CN(C)CC=C3C(C#N)=C(N)C2(C#N)C#N)cc2c1OCO2	63*!	11	60*!	0	0	-12
CN(C)c1ccc(/C=C2\CCCCC2=O)cc1	-5	-187	-12	-1	-237	10
O=C(Nc1cccc(Cl)c1)c1nc[nH]c1C(=O)NCCCNC(=O)c1[nH]cnc1C(=O)Nc1cccc(Cl)c1	19	8	16	5	57*	-13
